Screening results: PubChem, several laboratories
A selection: hits, their analogues and other compounds. The true share with any hit is near 2%.
Yeast superoxide: lowers age-related superoxide in aged yeast cells | 330,000 tested, 0.18% active | superoxide response (% of plate mean), % at 10 µM | S. cerevisiae aged cells, superoxide DHE fluorescence; hits give low values | AID 2690;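 active means superoxide response under a set limit, about three screen SD below normal, cut at about 65% in these data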;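 further: yeast aged for seven days with compound at 30 °C before DHE staining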
Calb FLC: affects C. albicans growth with fluconazole; C. albicans CaCi-2 (fluconazole-resistant clinical isolate) + fluconazole, Alamar Blue growth, 48 h; growth inhibition, % (test concentration not listed); 300,000 tested, 0.57% active;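 active means growth inhibition above about 58% in most replicates, limit read from the data, passing the limit was not always enough; inconclusive means exactly half the replicates above a set limit; inactive means most replicates below a set limit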;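 further: all wells also contain fluconazole at 8 µg/ml as a sub-toxic cotreatment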
Platelet DG rel: modulates dense granule release in human platelets. human platelet-rich plasma, SFLLRN dense granule ATP release, luminescence. inhibition, %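 (compounds screened at 7.5 µM in platelet-rich plasma)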. 300,000 tested, 0.22% active. AID 1663;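 active means mean replicate score, as percent of positive control, at or above 50; inconclusive means mean below 50 but at least one replicate at or above 50; inactive means mean and every replicate below 50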
PolyA inhibitor: blocks polyadenylation in yeast reporter cells | S. cerevisiae SKY197-pL101 polyadenylation reporter, beta-gal luminescence; efflux-impaired pdr1/pdr3 knockout yeast; score 100 = 6 SD above DMSO | AID 1875 | activity score, % at 12 µM | 300,000 tested, 0.02% active;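 active means lowest replicate activity score at least 50, where 100 means six control SD above control mean; inconclusive means lowest score under 50 but half or more replicates reach 50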;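 further: yeast exposed to compound for 9 h at 30 °C; higher score means more reporter readthrough which indicates perturbed polyadenylation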
SKKanGAS inh: inhibitors of SKKanGAS S. pyogenes growth in kanamycin (SK-promoter or general growth effect); BacTiter-Glo, 6 h; inhibition, % at 7.5 µM; 300,000 tested, 1.3% active;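 active means mean replicate score, as percent of positive control median, at least 50; inconclusive means mean below 50 but one replicate at or above 50; inactive means mean and every replicate below 50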;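 further: strain carries kanamycin resistance gene driven by streptokinase promoter and grows in 40 µg/ml kanamycin; loss of luminescence reflects streptokinase promoter inhibition or plain growth inhibition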
Large screens that a line does not name were inactive.

CC(/C=C/C=C/c1ccccc1)=N\NC(=O)c1cccnc1	none
Cc1[nH]n(-c2ncc(-c3ccc(Cl)cc3)s2)c(=O)c1C(c1ccc(Cl)cc1)C(C#N)C#N (stereo unspecified)	SKKanGAS inh 97
Cc1nn(C(=O)c2cccnc2)c(C)c1Sc1ccc(Br)cc1	SKKanGAS inh 63
CCOc1nc(Nc2ccc(OC)cc2)nc(N2CCOCC2)n1	none
Cc1ccc(C(=O)CC(=O)c2ccccc2C)c(O)c1	Calb FLC 81, SKKanGAS inh 97
COc1cccc(C(=O)Oc2ccc(/C=N/Nc3ccc(C(=O)O)cc3)cc2OC)c1	SKKanGAS inh 55
CC(=O)NC/C(C)=N\Nc1ccc([N+](=O)[O-])cc1	Calb FLC 113
COC(=O)c1cc(C(=O)N2CCN(c3ccccc3OC)CC2)cc([N+](=O)[O-])c1	none
CCCCNC(=O)/C(=C\c1ccc([N+](=O)[O-])o1)NC(=O)c1ccccc1	Calb FLC 100
FC(F)(F)c1ccccc1-n1ccnc1	none (no result: Calb FLC, Platelet DG rel, PolyA inhibitor, SKKanGAS inh)
CCC1(c2ccccc2)NC(=S)N(c2ccc(C)cc2)N1 (stereo unspecified)	Calb FLC 106.3
CNc1nc(-c2ccc(OC)cc2)c(-c2ccc(OC)cc2)s1	none
Cc1cc(=O)c(C(=O)O)cn1Nc1ccc(Cl)cc1	SKKanGAS inh 65
CC(=Nc1ccc(O)cc1)c1sc2ccccc2c1O	none (no result: Platelet DG rel)
CCOc1ccc(NC(=O)c2c(NC(=O)CNCCN3CCOCC3)sc3c2CCC3)cc1	SKKanGAS inh 90
Cc1cc(C(=O)NNc2ccc(Cl)cc2)no1	Calb FLC 103
c1ccc(Nc2nc(N3CCCC3)nc(N3CCCC3)n2)cc1	none
O=C(CN1CCCC1)Nc1sc2c(c1C(=O)Nc1ccc(Br)cc1)CCC2	SKKanGAS inh 61
COc1cnc(-c2ccccn2)nc1Oc1ccc(F)cc1F	none
CSc1ccc(/C=N/NC(=O)c2cccc(O)c2)cc1	Platelet DG rel 71.7
COc1ccc(C(=O)Nc2ccc(/C(C)=N/NC(=O)c3ccccc3O)cc2)cc1OC	none
Cc1cccc(N2CCN(C(=O)c3ccc4nc(N5CCCCC5)sc4c3)CC2)c1C	SKKanGAS inh 51
Cc1cccc(-n2cc(-c3ccccc3)c3c(NN4CCOCC4)ncnc32)c1	none
OC(CCc1cccc(Cl)c1)c1cccs1 (stereo unspecified)	none
CN(C)S(=O)(=O)c1cc(NC(=O)COC(=O)CC2Sc3ccccc3NC2=O)ccc1Cl (stereo unspecified)	none (no result: Calb FLC, Platelet DG rel, PolyA inhibitor, SKKanGAS inh)
COc1ccc(Nc2cc3n(c(=O)n2)CCc2cc(OC)c(OC)cc2-3)cc1	Platelet DG rel 61
COc1ccc(/C=N/N2CCN(c3ccc(Cl)cc3)CC2)cc1O	none
Cc1ccc(C(=O)CC(=O)c2cccc(F)c2)c(O)c1	none
CCOc1cc(C(=O)N(C)CC(=O)Nc2cccc(F)c2)ccc1OCC(=O)N1CCOCC1	none (no result: SKKanGAS inh)
CCCCCCCCNc1ncnc2ccccc12	Calb FLC 76
COc1cnc(-c2ccccn2)nc1NC(C)C	Calb FLC 113, SKKanGAS inh inconclusive
FC(F)(F)c1cccc(Sc2cc(C(F)(F)F)nc(-c3ccccn3)n2)c1	none
CN(C)CC(C)(C)CN=Cc1c(O)[nH]c2ccccc12	none
O=C(Oc1ccc(NC2=C(Cl)C(=O)c3ccccc3C2=O)cc1)c1ccc([N+](=O)[O-])cc1	Calb FLC inconclusive, SKKanGAS inh 54.2 (no result: Yeast superoxide)
Cc1ccc(O)c(C(=O)CC(=O)c2ccccc2Cl)c1	Calb FLC 108, SKKanGAS inh 81
CC(NC(=O)CCCCCN1C(=O)c2ccccc2C1=O)c1ccc2c(c1)CCCC2 (stereo unspecified)	none
COc1ccc(NC(=O)C(CC(=O)O)Cc2ccc(C)cc2)cc1 (stereo unspecified)	none
Cc1csc2c(N3CCN(C(=O)Nc4ccc(Cl)c(Cl)c4)CC3)ncnc12	SKKanGAS inh 62
CC(c1ccccc1)N1C(=O)c2ccc(C(=O)Nc3ccc(Br)cc3C(=O)O)cc2C1=O (stereo unspecified)	SKKanGAS inh 53
CCCCNS(=O)(=O)c1cc2c3c(c1)CCN3C(=O)CC2	none
O=C(O)C(c1ccccc1)N1C(=O)/C(=C\c2ccc(-c3ccccc3Cl)o2)SC1=S (stereo unspecified)	SKKanGAS inh 102
CCC1CCCCN1C(=O)COC(=O)CN(C)S(=O)(=O)c1ccc(NC(C)=O)cc1 (stereo unspecified)	none
Nc1nonc1-c1nc2ccccc2n1CC(=O)N/N=C\c1ccc(-c2ccc(Cl)cc2)o1	SKKanGAS inh 99
